Assay results reported in PubChem BioAssay (EPA / NIEHS).
Calls of active or inactive are those of the source. How the source made its calls: active means hit-call score of the fitted dose curve at least 0.9, where 1 is the maximum; inactive means score below 0.9.

test: BSK_3C_SRB: Viability Assessment in the BioMAP Diversity Plus: 3C Assay (AID 2283023); details: primary human endothelial cells (HUVEC);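 further: cells read 24 h after compound dosing; fitted both ways against DMSO so a hit may be signal rise or drop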
How it was run: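 Cells were dosed with chemical, cultured 24 h, fixed with 10% TCA, stained with 0.1% SRB and read at 560 nm. Human umbilical vein endothelium was used; DMSO served as negative control and baseline.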

Row | SMILES | AC50 | outcome
1 | CC1(C)C(C=C(Cl)Cl)C1C(=O)OCc1cccc(Oc2ccccc2)c1 (stereo not drawn) | 6.15 µM (active) | –
2 | CCN(Cc1c(F)cccc1Cl)c1c([N+](=O)[O-])cc(C(F)(F)F)cc1[N+](=O)[O-] | 11.8 µM (active) | –
3 | COCCO | – | inactive
4 | COc1c(Cl)ccc(Cl)c1C(=O)O | – | inactive
5 | CCCN(CCC)C(=O)SCC | – | inactive
6 | CCCCOC(=O)[C@@H](C)Oc1ccc(Oc2ccc(C(F)(F)F)cn2)cc1 | – | inactive
7 | c1ccc2[nH]c(-c3cscn3)nc2c1 | – | inactive
8 | COC(=O)c1ccccc1S(=O)(=O)NC(=O)Nc1nc(OC(F)F)cc(OC(F)F)n1 | – | inactive
9 | CCCCCOC(=O)COc1cc(N2C(=O)C3=C(CCCC3)C2=O)c(F)cc1Cl | – | inactive
10 | O=C(O)c1ccccc1 | – | inactive
11 | CCCCCCC(C)OC(=O)COc1nc(F)c(Cl)c(N)c1Cl (stereo not drawn) | 30.1 µM (active) | –
12 | COC(=O)c1ccccc1C(=O)O | – | inactive
13 | CCCOC(=O)NCCCN(C)C | – | inactive
14 | CC(=O)[C@H]1CC[C@H]2[C@@H]3CCC4=CC(=O)CC[C@]4(C)[C@H]3CC[C@]12C | 6.1 µM (active) | –
15 | CCOC(=O)C(C)Oc1ccc(Oc2nc3ccc(Cl)cc3o2)cc1 (stereo not drawn) | – | inactive
16 | C[C@]12CC[C@@H]3c4ccc(O)cc4C[C@@H](CCCCCCCCCS(=O)CCCC(F)(F)C(F)(F)F)[C@H]3[C@@H]1CC[C@@H]2O (stereo partly drawn) | 3.51 µM (active) | –
17 | COC(=O)c1ccc(CNS(C)(=O)=O)cc1S(=O)(=O)NC(=O)Nc1nc(OC)cc(OC)n1 | – | inactive
18 | COC(=O)c1cccc(C)c1S(=O)(=O)NC(=O)Nc1nc(OCC(F)(F)F)nc(N(C)C)n1 | – | inactive
